We go through 29 molecules from the supplement of paper PMC12632987.

The full ranking holds about 1,800 sequences; the median of “median log2 fold change of GCK-ALFA target abundance (FLAG IP / Myc IP barcode read proportion)” is about 0.14, and the lowest 2% start at about -0.84. This is one part of a sample in which the lowest values are shown more often than they occur.

T1: TRAF2, Q12933
T1 chain: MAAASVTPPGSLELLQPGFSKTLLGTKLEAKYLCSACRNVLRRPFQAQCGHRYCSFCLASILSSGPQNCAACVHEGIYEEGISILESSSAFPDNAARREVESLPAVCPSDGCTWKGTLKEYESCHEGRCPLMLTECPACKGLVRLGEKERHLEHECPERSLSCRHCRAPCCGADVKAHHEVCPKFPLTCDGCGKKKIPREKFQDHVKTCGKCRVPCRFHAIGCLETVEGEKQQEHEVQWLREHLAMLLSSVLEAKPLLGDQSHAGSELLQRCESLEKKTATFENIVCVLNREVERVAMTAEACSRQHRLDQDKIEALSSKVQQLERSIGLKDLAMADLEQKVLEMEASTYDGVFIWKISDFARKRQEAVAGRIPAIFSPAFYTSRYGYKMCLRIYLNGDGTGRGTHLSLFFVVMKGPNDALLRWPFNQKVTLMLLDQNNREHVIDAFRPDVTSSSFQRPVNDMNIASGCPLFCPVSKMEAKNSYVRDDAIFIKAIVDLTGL

B1: traf2_out_11_155_685 (protein)
chain: EEKQKINNELVDKISEIADKAKAEARAIAAATAAAHPEAAAALAATLEASAGFGLSSFLGRLAATFRALGLADAAAQVEALRAQAQKEMNAAVKEAEEKL
B2: traf2_out_11_169_804 (protein)
chain: EEAEKNREINDFALELNDEAVARLEEAALALAREAGLDPEEVRAIFEAHKGKSLSAVAAALIRHFRERGAEAAAEAVLALYEELKEEINKKMTEKIKELE
B3: traf2_out_18_3_1946 (protein)
chain: SEEERKKYSEKLDEVFDDTGAEILARARALVAEDPRFQPALDAIEAIAARGPRPATMANTLIDALRALGYEEEAAAVEEYYSEKAKEASELIKKYEEAIK
B4: traf2_out_17_178_1710 (protein)
chain: SKAEARATISAATDRMIDLAEAAAAELLAIAEAEGDLSPEELAELRRARRLGSARTTLALMRRAIPKLKSAERVQALLDRFEAEYAALAKEIAAALEKYE
B5: traf2_out_17_178_1731 (protein)
chain: SREEILKKISEKADELLDTNKEAMDELRKIAEKEGVLTPELREKLDAVHRNANLYALEEVFDEVIEKTKSKEEVEKLKEETSKKMRELNKEIQALVEELE
B6: traf2_out_6_156_2382 (protein)
chain: DIEKILEEAKKKIEELIKKLSKAPESKKIRYINEIAGTVYRALQKLRDLGASLEELKEFTEEIKKFVEEQLEKYGLDESTKNLILSSINAVGEVALREAA
B7: traf2_out_20_3_2262 (protein)
chain: DELRAKAEAALAEAEALLAELAPRLPAADAARLQELLDAAKAAFATDLRDALVYLSELRRLALALAEEARAAGDAALAAALEALADAVGRAANYVYKIIE
B8: traf2_out_20_38_2004 (protein)
chain: SEEEEEEKRLEKIIQAANDALDAWEARFAALKAEGKSVEEIAEIAKEEIRRLLTAAGLEEEAEELVAQVDLVLDSPDAERLIARILARAAALVTQKKLQE
B9: traf2_out_20_38_2006 (protein)
chain: SEEEEEEKRLQKIIDAANEELDRWEKEIEELRAEGKSVEEIAEIAKKRIREMLTAAGLEEEAEELIAQVDTVLDSPDAERAIARILARAAALVTQKKLQE
B10: traf2_out_11_131_660 (protein)
chain: MDAVATARSAAERVDALLALAETLSPEERHRLALHALDTIEAVAEYLTSHVSTMTKEEVKEAARILREARDRVLALDPRVAPEAAEVEEAIKKLLEAAEE
B11: traf2_out_12_161_940 (protein)
chain: SSEHFQELSDVANKAFDKAQEIVDRVAEVSPALRPTFLAVARSLTLPVEEARAILDAAIAAHEAELTPEQLAEVRALGDELLAIQKEAQEEIKKIQEKYR
B12: traf2_out_3_89_2294 (protein)
chain: SMEQEKKLEEMRKRMEAYLRGFERSARWVARQMVADGMSLDTIRGVLEAARTALLEVLRESAEEAGLSPEQIEELVEEARERLERIVEEVVEEARREREA
B13: traf2_out_16_171_1431 (protein)
chain: SAEEKEKALKEEIDKERDDIIERMETAVEVTPLISKETGLTVEQIAKGFRSTMDDRIEALKKKYEEAAKTASEEVKKYMKERLEEIEKAKEEALKKILEI
B14: traf2_out_13_95_1115 (protein)
chain: SKELAEKIMEISDKALDQANALLDALEAKIKASGKLAPEVAAALAAAKKSTISTAIHTLKELAKKYPEFKADFEATIAQLEQIRRDAGREVAKLIKEEKE
B15: traf2_out_16_104_1404 (protein)
chain: AEAKQAEFDAIIAELEAIADKLQKIANKLYKLYLKADPETKVKLSDALVKASEARRAALEAAERAREARETGGDLAEARAALAKAKEEAAKVEKEVKELE
B16: traf2_out_17_162_1515 (protein)
chain: SALEEELAKLEKELKKIEKELKELKEKLKDLDKMSKEELTDLLVEASEARRRALELAERLEELKPEIGEERAGKLIAEARKLAEELQKIANKIYKKLEEK
B17: traf2_out_14_149_1232 (protein)
chain: SAEQEKLRAAAEINAEIAAALDEVLALLDAGKVEEAKALLRATIAELRARGAAHGITVSGLFVLEEILALLDTDVEAAKAAAAAARARARNAAEAFREMA
B18: traf2_out_20_3_2202 (protein)
chain: EELEKKLEEELEKAEELLKKAKELADPETAKKLDELIKRLKESRELSYEDRLVELSEIRREVLLLAQQAKAEGNEELAKVLEEAAEAINRAKNLVYKIIE
B19: traf2_out_13_95_1184 (protein)
chain: SEETKKKINEIADDMLEKVEKILTELAEKVKDDPEVKKAVEEIKKTAVTKGIHTAIGELKELAKKYPEYKELINEAIEKIEEIRREAGKKVAEILKEEEE
B20: traf2_out_20_3_2107 (protein)
chain: KELEEELEKELEEAIKLLEEAAKLADEETAKRLEELRKRVEASRELPYTDRLVALSEVRREVLALAQEAEAAGKEELAKVLEEAADELNKAMNLLMKIIE
B21: traf2_out_15_48_1346 (protein)
chain: DIEKEQKIASEIADDSDKLKDKVAKELEELQKKANPEEAAILDELIAAIRSGASLRTVRGLLLQAQPKFSPETAAKLKALAEEIDELIRENSKRYNEVLK
B22: traf2_out_18_117_1795 (protein)
chain: SEREEIIEELEELAERLGKAASELGKAVLDNWEKLTPEEKSEAMDVLADLSAVRRRAQELIHKIKTENIPVEEARKELEELKKEAEAALAAAEAKIARIK
B23: traf2_out_9_108_2595 (protein)
chain: MTEEEKEEETYEKILKLAKDFLERYDVSEELRADMEAAIEQAEKLRKEGEKRTANILIAISTARVAYEIGEEAVKDFLAELKKIDERSYNAAKRMVKLLK
B24: traf2_out_13_95_1087 (protein)
chain: SAETNAKINEIADKMMEKIEAILDKLSEEVADDPELKAEVEAAKELAITRGVNEAIHKLRELSKAHPEYKEKLDKAIDEIEKVKREASKEISKLLKEEKE
B25: traf2_out_6_3_2532 (protein)
chain: SHMSLLKDAKTVLENMGITTIEELKALVKAEVNAIKKLISRKDVDEADLAGARSVVALSRAMVEVAKETLPDFTEEDYEELNKLLEETEKLIKEREEKLK
B26: traf2_out_17_178_1748 (protein)
chain: NEEELKKIINEKNNEIADIAEKLAEEILKLAKEDPSISPETLALIEEARRNGSHNTAVALFLEASKNEETKKKVEELHKKASEEMNKLAKEREEAIEKYK
B27: traf2_out_11_104_639 (protein)
chain: LTREQAREFNDFAMAKEDEARAVAAELAAALEAAGETAAAARVRAALAHPGAGISTFRNLLEDLLPTLSPAAAAQARAAIARLAALQREVSAKLNELEAK
B28: traf2_out_6_156_2377 (protein)
chain: TKEEILKKAKEKIEKEIKKLAEASEEKKIKYISEIAGAVYKALQALREAGASVEEIKKAVEELKKVAEEEAKKAGLPEDTINLLLSSINAVGEVALREAE
B29: traf2_out_17_178_1665 (protein)
chain: TKEEERKKISELTDKLIDLAEAAADRALALAEREGDLSPEELAALREARRRGSATDVRALMRRWIPRLRSAAELGALLEEFEAEYRKLSKEIAEAYEKYE

The assay concerns the target T1, TRAF2, Q12933. Nature of the assay: median log2 fold change of GCK-ALFA target abundance (FLAG IP / Myc IP barcode read proportion) (log2 ratio); each designed protein is fused to an ALFA-tag nanobody in HEK293 cells to bring the named protein to FLAG-tagged glucokinase (GCK); Myc marks an untargeted standard; higher = target protein stabilised (more abundant). The conditions noted are these: target protein: 3xFLAG-MCP-GCK-ALFA reporter; HEK293 landing pad (RPLP). How it is done: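 LABEL-seq trans screen in HEK293 landing-pad cells. Each de novo designed 100-aa effector handle, binding the indicated effector (E3 ligase, DUB or autophagy protein), is fused to a constant NbALFA target handle and induced with 2 ug/mL doxycycline. A FLAG-MCP-GCK-ALFA target and a Myc-MCP standard reporter were transfected, and after 48 h circRNA barcodes were recovered by anti-FLAG and anti-Myc IP and sequenced. The value is the median across barcodes (at least 3 per design) of log2(FLAG/Myc read-proportion ratio), with the two transfection replicates pooled. Negative values mean degradation and positive values mean stabilisation of the target.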
Consider B1, for which the “median log2 fold change” value stood at 0.177.

On to B2, for which the “median log2 fold change” value worked out at 0.243.

B3: the “median log2 fold change” value turned out to be 0.267.

Turning to B4, the “median log2 fold change” value is -0.136.

Take B5: the “median log2 fold change” value stood at 0.639.

For B6, the “median log2 fold change” value was 0.0808.

B7: the “median log2 fold change” value was 0.219.

Regarding B8, the “median log2 fold change” value was -1.04.

Turning to B9, the “median log2 fold change” value was -0.29.

For B10, the “median log2 fold change” value is 0.0927.

For the molecule B11, the “median log2 fold change” value is -1.56.

Regarding B12, the “median log2 fold change” value is -0.433.

For the molecule B13, the “median log2 fold change” value amounted to 0.175.

On to B14, for which the “median log2 fold change” value is -0.178.

On to B15, for which the “median log2 fold change” value came out at 0.341.

For B16, the “median log2 fold change” value came out at 0.222.

Take B17: the “median log2 fold change” value is 0.339.

As to B18, the “median log2 fold change” value is -0.0195.

As for B19, the “median log2 fold change” value is -0.726.

B20: the “median log2 fold change” value was 0.327.

Take B21: the “median log2 fold change” value is 0.203.

In the case of B22, the “median log2 fold change” value turned out to be 0.171.

In the case of B23, the “median log2 fold change” value is -0.632.

Take B24: the “median log2 fold change” value amounted to 0.249.

Take B25: the “median log2 fold change” value was -1.3.

On to B26, for which the “median log2 fold change” value turned out to be 0.486.

In the case of B27, the “median log2 fold change” value is 0.214.

B28: the “median log2 fold change” value was 0.122.

Consider B29, for which the “median log2 fold change” value was found to be 0.057.
